In PubChem BioAssay (NCI):
Compounds without any hit were thinned out: in the full panel of roughly 83,000, 20% have a hit.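 Negative percent growth values reflect cell death: -40 means 40% of the cells present at the start died, and -100 means all died.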 Unmarked numbers belong to inactive results. How the source made its calls: active means growth percent below 10; inactive means the rest.

Test system: HCC-2998 colon
Test: NCI-60 one-dose screen, 48 h (100 = growth as untreated, 0 = no growth, -100 = all killed)
Conditions: 10 µM unless noted

Question: `C#C[C@]1(O)CC[C@H]2[C@@H]3CC=C4c5sc(NCc6ccccc6)nc5CC[C@]4(C)[C@H]3CC[C@@]21C` was tested. Which growth did it give?
Answer: The growth was 78.1%.

Question: `Cn1cc(-c2cc3ncnc(Nc4ccc(NC(=O)Nc5cc(C(C)(C)C)on5)cc4)c3s2)cn1` was tested. Which growth did it give?
Answer: Its growth is 74.1%.

Question: For `CCc1cccc2c3c(sc12)C(c1ccc(F)cc1)C(C#N)=C(/N=C/c1ccc(Cl)cc1)O3` (stereo not drawn), which growth is on record?
Answer: Its growth is 10.3%.

Question: For `C1=CC(c2nn3c(-c4ccccc4)nnc3s2)=Cc2ccccc2O1`, which growth is on record?
Answer: The growth was 97%.

Question: For `Cc1ccc(-c2csc(N/N=C/c3cccs3)n2)cc1`, which growth is on record?
Answer: The growth was 115%.

Question: With `C#C[C@]1(O)CC[C@H]2[C@@H]3CC=C4c5sc(Nc6ccc(C)cn6)nc5CC[C@]4(C)[C@H]3CC[C@@]21C` as the molecule, how does the growth read?
Answer: The growth was 19.2%.

Question: For `COC(=O)c1ccc(NC2=C(Cl)C(=O)c3nc(C)ccc3C2=O)cc1`, which growth is on record?
Answer: Its growth is 102%.

Question: `CCCCCN1C(=O)/C(=c2\sc3n(c2=O)C2C(NN=3)N(CC)C(=O)N2CC)c2cccc(C)c21` (stereo not drawn) was tested. Which growth did it give?
Answer: The growth was 86%.

Question: Which growth does the source give for `COc1ccc(/C(=N\N=C(N)N)c2ccc(Cl)cc2)cc1OC` here?
Answer: Its growth is 69.8%.

Question: Which growth does the source give for `CCCCCC[n+]1ccc(SCC(=O)n2ccc3ccccc32)c2ccccc21` here?
Answer: The growth was 92.8%.

Question: For `NCCNC(=O)c1cccc(COc2ccccc2NC(=O)c2cc(Br)c(Br)[nH]2)c1`, which growth is on record?
Answer: Its growth is 99.8%.

Question: For `CC1CCN(CC(=O)Nn2c(COc3ccccc3)nc3ccccc3c2=O)CC1`, which growth is on record?
Answer: Its growth is 89.9%.

Question: Which growth does the source give for `CC(C)(C)Nc1nc2c(OCCc3ccccc3)cccn2c1-c1ccc([N+](=O)[O-])cc1` here?
Answer: Its growth is 49.9%.
